# Reference: PubChem BioAssay (Tox21)
# Results filed as inconclusive are left out. Entries that show only a call come without a potency. Calls of active or inactive are those of the source. Unless noted, calls come from the whole dose curve; as a rule, active = well fitted curve in the direction sought with a large enough effect in the repeat runs; inconclusive = weak or mixed curves; inactive = no such curve, though single readings can be large; an effect the other way counts as inactive or inconclusive.
# Experiments:
# [1] = qHTS assay for small molecule agonists of the p53 signaling pathway (AID 651631; calls by dose curve; note: nearly all actives have a fitted effect of over 15% in size)
# Outline: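 HCT-116 p53RE-bla reporter line, 16 h compound treatment at 37 °C, then fluorescence after 2 h with B/G FRET substrate.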
# [2] = qHTS assay for small molecules that induce genotoxicity in human embryonic kidney cells expressing luciferase-tagged ATAD5 (AID 651632); note: nearly all actives have a fitted effect of over 15% in size
# Outline: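 HEK293T cells carrying luciferase-tagged ATAD5 were given compound or DMSO vehicle and incubated 16 hr at 37C, 5% CO2. Luciferase activity was read after 30 min at room temperature with Amplite; a rise signals genotoxic stress.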
# [3] = qHTS assay for small molecule agonists of the p53 signaling pathway - cell viability (AID 651633; calls by dose curve;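 note: p53RE-bla HCT reporter cells with a stable beta-lactamase p53 reporter; series mostly up to about 83 µM; nearly all actives have a fitted effect of over 30% in size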)
# Outline: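 Viability counter-read: CellTiter-Glo luminescence (30 min, room temperature) in the same p53RE-bla plates. These plates had been exposed to compounds for 16 h at 37 C.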
# [4] = qHTS assay for small molecule disruptors of the mitochondrial membrane potential - cell viability (AID 720634; calls by dose curve;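 note: human HepG2 liver cancer cells; series mostly up to about 83 µM; nearly all actives have a fitted effect of over 20% in size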)
# Outline: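 HepG2 cells, 2,000 per well, attached overnight, then treated 1 hr at 37 C, 5% CO2. Viability read as ATP by CellTiter-Glo luminescence after 30 min at room temperature. Read in the same wells as the m-MPI membrane-potential dye assay.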
# [5] = qHTS assay to test for compound auto fluorescence at 535 nm (green) in HepG2 cells (AID 720675)
# [6] = qHTS assay to test for compound auto fluorescence at 590 nm (red) in HEK293 cells (AID 720679)
# Outline: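 Each well held 2,000 HEK293 cells in medium containing 10% dialyzed FBS. Following 4-5 hr attachment at 37C, 23 nL test compound or DMSO was added; plates sat overnight, and red fluorescence (540/590nm) was recorded.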
# [7] = qHTS assay to test for compound auto fluorescence at 535 nm (green) in HEK293 cells (AID 720680)
# [8] = qHTS assay to test for compound auto fluorescence at 460 nm (blue) in HEK293 cell free culture (AID 720681)
# Outline: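 Blue fluorescence (Ex 405/Em 460 nm, triamterene-equivalent) was read immediately after pin transfer of compound or DMSO into medium (DMEM, 10% FBS) without cells.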
# [9] = qHTS assay to test for compound auto fluorescence at 535 nm (green) in HEK293 cell free culture (AID 720682)
# Outline: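 Steps: dispense DMEM/10% FBS into empty wells; pin in compound or DMSO; measure fluorescence at 485/535 nm. Values are fluorescein equivalents.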
# [10] = qHTS assay to test for compound auto fluorescence at 590 nm (red) in HEK293 cell free culture (AID 720683)
# Outline: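 Red-channel autofluorescence of compounds in culture medium (DMEM, 10% FBS), no cells, measured at 540/590 nm. Rose Bengal sodium is the reference fluorophore for equivalence.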
# [11] = qHTS assay to test for compound auto fluorescence at 590 nm (red) in HepG2 cell free culture (AID 720684)
# Outline: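 Steps: dispense MEM/10% FBS medium, no cells; pin compound or DMSO vehicle; read red channel, Ex/Em 540/590 nm. Output given as Rose Bengal sodium equivalents.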
# [12] = qHTS assay to test for compound auto fluorescence at 460 nm (blue) in HepG2 cell free culture (AID 720685)
# Outline: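 Compound (23 nL) or DMSO pinned into cell-free MEM with 10% FBS; blue fluorescence read at 405/460 nm excitation/emission, expressed as auto-fluorescence equivalency to triamterene.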
# [13] = qHTS assay to test for compound auto fluorescence at 535 nm (green) in HepG2 cell free culture (AID 720686)
# [14] = qHTS assay to test for compound auto fluorescence at 460 nm (blue) in HepG2 cells (AID 720687)
# Outline: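 Blue-channel autofluorescence (Ex/Em 405/460 nm, triamterene-equivalent) was measured after 1 hr compound exposure at 37 C, 5% CO2. Cells were HepG2, plated overnight at 37 C in MEM plus 10% FBS.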
# [15] = target: Glucocorticoid receptor (Homo sapiens) (UniProt P04150); assay: qHTS assay to identify small molecule agonists of the glucocorticoid receptor (GR) signaling pathway (AID 720691; active = well fitted activation curve with a large enough effect in the signal ratio in the repeat runs, not every such curve was filed as active; the % refers to the signal ratio)
# Outline: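 GR-bla HeLa cells carrying a GRE-driven beta-lactamase reporter, exposed to compounds for 18 h at 37 C. Reporter activation read as fluorescence after 2 h with LiveBLAzer B/G FRET substrate at room temperature.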
# [16] = target: Glucocorticoid receptor (Homo sapiens) (UniProt P04150); assay: qHTS assay to identify small molecule antagonists of the glucocorticoid receptor (GR) signaling pathway (AID 720692; active = well fitted inhibition curve with a large enough effect in the signal ratio in the repeat runs, not every such curve was filed as active; the % refers to the signal ratio; note: potency is the fitted concentration of half-maximal effect)
# Outline: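 GR-bla HeLa cells carrying a GRE-driven beta-lactamase reporter received compound after 4 h plating, then dexamethasone (5 nM final). After 18 h at 37C, the FRET substrate was loaded for 2 h at room temperature and fluorescence read.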
# [17] = qHTS assay for small molecules that induce genotoxicity in human embryonic kidney cells expressing luciferase-tagged ATAD5 - cell viability (AID 651634; calls by dose curve; note: nearly all actives have a fitted effect of over 25% in size)
# Outline: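 HEK293T cells carrying luciferase-tagged ATAD5, 2,000 cells/well, exposed to compound for 15.5 hr at 37C. Viability read as live-cell protease activity by CellTiter-Fluor fluorescence after 30 min at 37C.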
# [18] = qHTS assay for small molecule disruptors of the mitochondrial membrane potential (AID 720635); note: potency is the fitted concentration of half-maximal effect
# Outline: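 Mitochondrial membrane potential tracked with Mito-MPS dye, red aggregates (ex 540/em 590 nm) against green monomers (ex 490/em 535 nm). Compound treatment 1 hr at 37C, dye 30 min in HepG2.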
# [19] = qHTS assay to test for compound auto fluorescence at 590 nm (red) in HepG2 cells (AID 720674)
# Outline: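 1 hr compound incubation on HepG2 cells, 37 C, 5% CO2; plate read ex 540 nm / em 590 nm; intensities reported as Rose Bengal sodium equivalents.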
# [20] = qHTS assay to test for compound auto fluorescence at 460 nm (blue) in HEK293 cells (AID 720678)
# Outline: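 Cells were seeded and left to adhere for 4-5 hr at 37C. Compounds were then pin-transferred. After an overnight incubation at 37C under 5% CO2, intrinsic fluorescence at 405/460 nm was measured and referenced to triamterene.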
# Chain of Glucocorticoid receptor (Homo sapiens) (P04150 whole entry, looked up): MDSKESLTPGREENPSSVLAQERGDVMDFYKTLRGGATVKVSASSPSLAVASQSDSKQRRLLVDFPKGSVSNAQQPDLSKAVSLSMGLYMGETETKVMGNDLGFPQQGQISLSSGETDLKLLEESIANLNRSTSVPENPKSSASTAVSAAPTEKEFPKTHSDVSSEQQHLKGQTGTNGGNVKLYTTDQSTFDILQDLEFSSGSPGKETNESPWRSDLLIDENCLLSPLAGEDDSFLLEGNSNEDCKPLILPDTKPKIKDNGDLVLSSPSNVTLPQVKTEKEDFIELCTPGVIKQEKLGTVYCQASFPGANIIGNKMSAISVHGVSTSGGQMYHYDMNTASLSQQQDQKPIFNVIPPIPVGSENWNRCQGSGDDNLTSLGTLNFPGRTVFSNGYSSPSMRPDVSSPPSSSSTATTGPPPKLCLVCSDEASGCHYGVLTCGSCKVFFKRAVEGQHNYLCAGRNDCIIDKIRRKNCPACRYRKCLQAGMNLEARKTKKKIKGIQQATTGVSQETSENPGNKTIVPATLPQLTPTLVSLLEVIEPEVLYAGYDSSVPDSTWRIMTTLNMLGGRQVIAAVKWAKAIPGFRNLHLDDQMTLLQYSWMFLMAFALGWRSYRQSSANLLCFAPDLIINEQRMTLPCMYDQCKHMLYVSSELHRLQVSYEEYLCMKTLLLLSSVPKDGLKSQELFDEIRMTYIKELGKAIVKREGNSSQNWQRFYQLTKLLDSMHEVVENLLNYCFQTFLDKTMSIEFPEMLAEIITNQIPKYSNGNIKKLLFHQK
SMILES,Potency [1],outcome [2],Potency [3],Potency [4],outcome [5],outcome [6],outcome [7],outcome [8],outcome [9],outcome [10],outcome [11],outcome [12],outcome [13],outcome [14],Potency [15],Potency [16],Potency [17],Potency [18],outcome [19],outcome [20]
[O-][Br+2]([O-])O,inactive,inactive,inactive,inactive,inactive,inactive,inactive,inactive,inactive,inactive,inactive,inactive,inactive,inactive,inactive,inactive,,,,
CCN(CCO)CCn1c(Cc2ccccc2)nc2c1c(=O)n(C)c(=O)n2C,inactive,,inactive,inactive,inactive,inactive,inactive,inactive,inactive,inactive,inactive,,inactive,inactive,inactive,inactive,inactive,inactive,inactive,inactive
CC(C)(C)C(=O)C(Cl)Cl,inactive,inactive,inactive,inactive,inactive,inactive,inactive,inactive,inactive,inactive,inactive,inactive,inactive,inactive,,,,inactive,inactive,
CC#Cc1cc(C)nc(Nc2ccccc2)n1,inactive,,inactive,inactive,inactive,inactive,inactive,inactive,inactive,inactive,inactive,,inactive,inactive,inactive,54.9 µM (active),inactive,27.3 µM (active),inactive,inactive
N[C@@H]1C[C@H]1c1ccccc1,inactive,inactive,inactive,inactive,inactive,inactive,inactive,inactive,inactive,inactive,,inactive,inactive,inactive,,,inactive,,inactive,
CCNP(=S)(OC)O/C(C)=C/C(=O)OC(C)C (stereo unspecified),inactive,inactive,inactive,,inactive,inactive,inactive,inactive,inactive,,,,inactive,inactive,inactive,inactive,inactive,,inactive,inactive
CC[C@H](N)c1ccccc1,inactive,inactive,inactive,inactive,inactive,inactive,inactive,,inactive,inactive,inactive,inactive,inactive,inactive,inactive,inactive,inactive,,inactive,inactive
BrCCc1ccccc1,inactive,inactive,inactive,inactive,inactive,inactive,inactive,,inactive,,inactive,inactive,inactive,inactive,inactive,inactive,inactive,,,inactive
CCCOc1nn(C(=O)NS(=O)(=O)c2ccccc2C(=O)OC)c(=O)n1C,inactive,inactive,inactive,inactive,inactive,inactive,inactive,inactive,,inactive,inactive,inactive,inactive,inactive,inactive,inactive,,inactive,,inactive
c1cncc([C@@H]2CCCCN2)c1,inactive,inactive,inactive,inactive,inactive,inactive,inactive,inactive,inactive,inactive,inactive,,inactive,inactive,inactive,inactive,,,inactive,inactive
Cc1ccc2c(c1)C1CN(C)CCC1N2 (stereo unspecified),inactive,inactive,inactive,inactive,inactive,inactive,inactive,inactive,inactive,,inactive,inactive,inactive,inactive,inactive,inactive,,inactive,inactive,
CN1COCN(Cc2cnc(Cl)s2)/C1=N\[N+](=O)[O-],inactive,inactive,inactive,inactive,inactive,inactive,inactive,inactive,inactive,inactive,inactive,inactive,inactive,inactive,inactive,inactive,inactive,,,inactive
C=CC=O,inactive,inactive,inactive,,inactive,inactive,inactive,inactive,inactive,inactive,inactive,inactive,inactive,inactive,inactive,inactive,inactive,,,inactive
COc1cccc([C@@]2(O)CCCC[C@@H]2CN(C)C)c1,inactive,inactive,inactive,inactive,inactive,inactive,inactive,inactive,,inactive,inactive,inactive,inactive,inactive,inactive,inactive,,,,inactive
OCC(Cl)CCl (stereo unspecified),inactive,inactive,inactive,inactive,inactive,inactive,inactive,inactive,inactive,inactive,inactive,inactive,inactive,inactive,inactive,,,inactive,inactive,
CNC(=O)Oc1ccccc1C(C)C,inactive,inactive,inactive,inactive,inactive,inactive,inactive,,,inactive,inactive,,inactive,inactive,inactive,inactive,inactive,,inactive,
